# Test results as given in paper PMC7862700, “An all-to-all approach to the identification of sequence-specific readers for epigenetic DNA modifications on cytosine”.
# Key:
# Test in all cases: DAPPL (digital affinity profiling via proximity ligation, sequencing); 10 mM Tris-HCl pH 7.5, 50 mM NaCl, 1 mM DTT, 4% glycerol, room temperature, 30 min; GST-TFs on glutathione beads, 16-mer random dsDNA library, 0.1% formaldehyde crosslink after washing; high values mean tight binding
# Conditions in all cases: protein: recombinant; tags: N-terminal GST; dsDNA, one strand shown
# [1] = target: T1, ELK1 (Homo sapiens, UniProt P19419 1-428)
# T1 sequence: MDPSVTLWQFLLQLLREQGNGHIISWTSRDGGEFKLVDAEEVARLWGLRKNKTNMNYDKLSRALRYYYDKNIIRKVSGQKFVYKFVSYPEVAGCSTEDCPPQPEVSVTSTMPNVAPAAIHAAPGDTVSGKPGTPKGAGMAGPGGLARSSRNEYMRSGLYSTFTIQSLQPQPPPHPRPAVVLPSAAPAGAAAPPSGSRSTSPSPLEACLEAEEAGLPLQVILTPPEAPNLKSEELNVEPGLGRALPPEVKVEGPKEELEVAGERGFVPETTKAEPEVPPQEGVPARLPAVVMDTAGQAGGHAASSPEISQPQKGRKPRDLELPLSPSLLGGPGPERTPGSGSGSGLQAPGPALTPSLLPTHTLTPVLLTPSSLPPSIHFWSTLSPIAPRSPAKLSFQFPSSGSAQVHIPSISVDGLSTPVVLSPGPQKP
# Procedure, shortened: (§1)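 Pools were built from human transcription factors expressed in yeast as GST fusions, captured on glutathione beads and DNA-barcoded, along with a tag-only sample. Incubation with 200 nmole of a 16-mer random double-stranded DNA library lasted 30 min at room temperature in Tris/NaCl/DTT/glycerol buffer, and was followed by washing, 0.1% formaldehyde crosslinking, proximity ligation, PCR amplification and Illumina NextSeq500 sequencing. Binding signal is the quotient of each hexamer's read frequency for a factor and its frequency for the tag-only sample.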
# [2] = target: T2, GABPA (Homo sapiens, UniProt Q06546 1-454)
# T2 sequence: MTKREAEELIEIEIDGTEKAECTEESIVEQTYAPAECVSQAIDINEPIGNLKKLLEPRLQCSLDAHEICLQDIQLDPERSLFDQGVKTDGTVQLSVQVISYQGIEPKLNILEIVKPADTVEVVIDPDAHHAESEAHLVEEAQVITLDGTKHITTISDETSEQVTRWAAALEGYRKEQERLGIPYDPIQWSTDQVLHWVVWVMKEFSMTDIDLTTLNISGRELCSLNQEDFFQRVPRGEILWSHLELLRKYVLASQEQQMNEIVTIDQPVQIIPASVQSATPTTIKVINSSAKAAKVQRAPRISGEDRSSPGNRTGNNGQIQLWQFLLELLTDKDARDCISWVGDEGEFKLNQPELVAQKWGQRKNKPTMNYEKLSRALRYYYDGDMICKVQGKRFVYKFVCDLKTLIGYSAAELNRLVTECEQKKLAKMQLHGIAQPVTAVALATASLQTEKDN
# Procedure, shortened: as §1
# [3] = target: T3, ERG (Homo sapiens, UniProt P11308 1-479)
# T3 sequence: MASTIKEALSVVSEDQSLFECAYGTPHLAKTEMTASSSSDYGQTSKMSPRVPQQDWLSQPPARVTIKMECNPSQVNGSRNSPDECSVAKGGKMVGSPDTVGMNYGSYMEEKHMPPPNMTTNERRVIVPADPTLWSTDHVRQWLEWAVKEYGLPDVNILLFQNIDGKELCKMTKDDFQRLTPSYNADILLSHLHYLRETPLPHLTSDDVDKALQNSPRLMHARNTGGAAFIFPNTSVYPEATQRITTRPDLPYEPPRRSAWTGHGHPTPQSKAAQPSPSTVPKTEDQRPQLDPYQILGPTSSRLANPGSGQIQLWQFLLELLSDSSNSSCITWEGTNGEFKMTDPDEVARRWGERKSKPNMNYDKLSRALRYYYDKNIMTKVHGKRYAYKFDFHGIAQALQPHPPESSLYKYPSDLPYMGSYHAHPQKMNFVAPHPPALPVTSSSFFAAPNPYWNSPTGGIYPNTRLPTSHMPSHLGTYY
# Procedure, shortened: as §1
# [4] = target: ELF1 (Homo sapiens, UniProt P32519 1-619)
# Procedure, shortened: as §1
# [5] = target: T4, EHF (Homo sapiens, UniProt Q9NZC4 1-300)
# T4 sequence: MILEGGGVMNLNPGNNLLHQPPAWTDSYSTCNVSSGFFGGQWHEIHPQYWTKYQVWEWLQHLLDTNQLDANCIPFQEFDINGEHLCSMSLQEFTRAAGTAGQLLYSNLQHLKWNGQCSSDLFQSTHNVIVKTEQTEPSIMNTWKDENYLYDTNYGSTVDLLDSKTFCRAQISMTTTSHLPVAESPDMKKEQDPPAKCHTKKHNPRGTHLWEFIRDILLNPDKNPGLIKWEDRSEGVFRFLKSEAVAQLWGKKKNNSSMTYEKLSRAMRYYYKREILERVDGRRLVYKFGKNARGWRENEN
# Procedure, shortened: as §1
# [6] = target: SPI1 (Homo sapiens, UniProt P17947 1-270)
# Procedure, shortened: as §1
# [7] = target: SPIB (Homo sapiens, UniProt Q01892 1-262)
# Procedure, shortened: as §1
# [8] = target: T5, FEV (Homo sapiens, UniProt Q99581 1-238)
# T5 sequence: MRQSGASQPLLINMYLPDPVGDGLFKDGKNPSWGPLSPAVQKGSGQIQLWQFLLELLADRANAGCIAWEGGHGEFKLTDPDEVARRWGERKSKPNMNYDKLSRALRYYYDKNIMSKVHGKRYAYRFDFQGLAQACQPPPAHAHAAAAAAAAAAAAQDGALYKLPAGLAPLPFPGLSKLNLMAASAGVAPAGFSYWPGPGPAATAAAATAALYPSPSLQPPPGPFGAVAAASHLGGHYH
# Procedure, shortened: as §1
# [9] = target: ETV5 (Homo sapiens, UniProt P41161 1-510)
# Procedure, shortened: as §1
# [10] = target: ELF4 (Homo sapiens, UniProt Q99607 1-663)
# Procedure, shortened: as §1
# [11] = target: T6, ELF3 (Homo sapiens, UniProt P78545 1-371)
# T6 sequence: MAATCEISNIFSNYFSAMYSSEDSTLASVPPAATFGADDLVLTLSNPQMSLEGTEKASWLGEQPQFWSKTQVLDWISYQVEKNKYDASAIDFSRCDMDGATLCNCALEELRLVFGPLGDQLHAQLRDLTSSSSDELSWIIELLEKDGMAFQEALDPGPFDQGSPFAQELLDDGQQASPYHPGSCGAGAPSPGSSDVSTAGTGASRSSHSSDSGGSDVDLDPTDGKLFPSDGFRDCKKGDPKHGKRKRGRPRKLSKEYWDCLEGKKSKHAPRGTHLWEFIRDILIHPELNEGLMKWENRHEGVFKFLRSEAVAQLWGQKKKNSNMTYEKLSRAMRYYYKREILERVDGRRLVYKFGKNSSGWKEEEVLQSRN
# Procedure, shortened: as §1
# [12] = target: ETV1 (Homo sapiens, UniProt P50549 1-477)
# Procedure, shortened: as §1
# [13] = target: T7, ERF (Homo sapiens, UniProt P50548 1-548)
# T7 sequence: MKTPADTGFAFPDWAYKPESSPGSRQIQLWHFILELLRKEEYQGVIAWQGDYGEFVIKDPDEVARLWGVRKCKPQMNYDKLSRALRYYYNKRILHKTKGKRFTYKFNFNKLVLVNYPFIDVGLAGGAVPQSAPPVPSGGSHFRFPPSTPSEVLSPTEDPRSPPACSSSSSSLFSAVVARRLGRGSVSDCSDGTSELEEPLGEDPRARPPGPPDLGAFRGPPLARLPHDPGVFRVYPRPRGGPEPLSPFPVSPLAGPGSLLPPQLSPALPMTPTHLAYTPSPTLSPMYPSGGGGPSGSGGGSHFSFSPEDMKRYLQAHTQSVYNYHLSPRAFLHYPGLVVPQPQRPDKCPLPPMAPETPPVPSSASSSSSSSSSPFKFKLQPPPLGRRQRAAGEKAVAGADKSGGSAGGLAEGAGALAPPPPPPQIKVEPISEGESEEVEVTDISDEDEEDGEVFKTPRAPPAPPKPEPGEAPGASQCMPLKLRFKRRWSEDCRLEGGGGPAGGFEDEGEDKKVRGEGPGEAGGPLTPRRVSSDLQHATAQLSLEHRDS
# Procedure, shortened: as §1
# [14] = target: T8, ETV3L (Homo sapiens, UniProt Q6ZN32 1-361)
# T8 sequence: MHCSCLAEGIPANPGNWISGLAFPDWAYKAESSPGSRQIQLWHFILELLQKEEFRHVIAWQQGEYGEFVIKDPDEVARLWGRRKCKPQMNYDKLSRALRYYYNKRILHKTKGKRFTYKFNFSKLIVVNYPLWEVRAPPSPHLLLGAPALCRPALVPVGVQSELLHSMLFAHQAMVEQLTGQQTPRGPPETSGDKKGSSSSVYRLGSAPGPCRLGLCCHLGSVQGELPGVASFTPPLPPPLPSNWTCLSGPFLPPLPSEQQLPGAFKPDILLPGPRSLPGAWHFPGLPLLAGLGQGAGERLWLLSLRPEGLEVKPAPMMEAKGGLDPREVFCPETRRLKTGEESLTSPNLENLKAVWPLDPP
# Procedure, shortened: as §1
# [15] = target: T9, ETS2 (Homo sapiens, UniProt P15036 1-469)
# T9 sequence: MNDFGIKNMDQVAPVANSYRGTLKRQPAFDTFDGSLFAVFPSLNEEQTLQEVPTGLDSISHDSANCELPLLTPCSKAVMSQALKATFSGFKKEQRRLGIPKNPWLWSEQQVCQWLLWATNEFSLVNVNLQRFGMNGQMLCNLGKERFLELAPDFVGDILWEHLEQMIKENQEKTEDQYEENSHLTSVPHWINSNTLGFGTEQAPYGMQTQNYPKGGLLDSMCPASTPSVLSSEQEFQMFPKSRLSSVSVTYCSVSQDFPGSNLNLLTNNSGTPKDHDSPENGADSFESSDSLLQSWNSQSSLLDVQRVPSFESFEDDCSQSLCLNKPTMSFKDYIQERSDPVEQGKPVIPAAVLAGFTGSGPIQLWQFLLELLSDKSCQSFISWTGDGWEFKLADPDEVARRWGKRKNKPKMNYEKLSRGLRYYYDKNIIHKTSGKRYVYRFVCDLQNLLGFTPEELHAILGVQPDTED
# Procedure, shortened: as §1
# [16] = target: T10, SPDEF (Homo sapiens, UniProt O95238 1-335)
# T10 sequence: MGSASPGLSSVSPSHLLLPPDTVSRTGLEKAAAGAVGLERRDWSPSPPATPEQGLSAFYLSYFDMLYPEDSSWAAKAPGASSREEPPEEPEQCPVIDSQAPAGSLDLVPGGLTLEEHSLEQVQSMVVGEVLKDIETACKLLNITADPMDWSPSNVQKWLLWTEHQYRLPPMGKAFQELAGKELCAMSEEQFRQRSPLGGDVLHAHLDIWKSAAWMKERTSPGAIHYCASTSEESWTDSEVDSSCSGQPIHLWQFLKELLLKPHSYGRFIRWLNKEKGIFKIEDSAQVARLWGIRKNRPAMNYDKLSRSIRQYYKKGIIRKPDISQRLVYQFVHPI
# Procedure, shortened: as §1
# [17] = target: T11, ETV7 (Homo sapiens, UniProt Q9Y603 1-341)
# T11 sequence: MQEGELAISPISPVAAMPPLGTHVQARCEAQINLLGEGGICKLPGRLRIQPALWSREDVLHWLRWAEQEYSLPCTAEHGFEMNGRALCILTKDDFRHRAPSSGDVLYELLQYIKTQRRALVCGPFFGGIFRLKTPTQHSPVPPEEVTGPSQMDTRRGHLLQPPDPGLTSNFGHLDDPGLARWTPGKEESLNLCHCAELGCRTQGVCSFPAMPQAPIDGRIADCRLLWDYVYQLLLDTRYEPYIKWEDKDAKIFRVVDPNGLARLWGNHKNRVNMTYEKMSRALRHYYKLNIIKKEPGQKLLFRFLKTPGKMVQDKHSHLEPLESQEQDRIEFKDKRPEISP
# Procedure, shortened: as §1
# [18] = target: T12, ETV3 (Homo sapiens, UniProt P41162-2 1-143)
# T12 sequence: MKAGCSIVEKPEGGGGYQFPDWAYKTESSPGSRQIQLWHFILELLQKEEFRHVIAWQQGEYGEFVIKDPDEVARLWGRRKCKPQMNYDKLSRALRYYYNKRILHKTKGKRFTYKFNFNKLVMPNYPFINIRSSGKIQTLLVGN
# Procedure, shortened: as §1
# [19] = target: ETV6 (Homo sapiens, UniProt P41212 1-452)
# Procedure, shortened: as §1
# Sequence of ETV5 (P41161 whole entry): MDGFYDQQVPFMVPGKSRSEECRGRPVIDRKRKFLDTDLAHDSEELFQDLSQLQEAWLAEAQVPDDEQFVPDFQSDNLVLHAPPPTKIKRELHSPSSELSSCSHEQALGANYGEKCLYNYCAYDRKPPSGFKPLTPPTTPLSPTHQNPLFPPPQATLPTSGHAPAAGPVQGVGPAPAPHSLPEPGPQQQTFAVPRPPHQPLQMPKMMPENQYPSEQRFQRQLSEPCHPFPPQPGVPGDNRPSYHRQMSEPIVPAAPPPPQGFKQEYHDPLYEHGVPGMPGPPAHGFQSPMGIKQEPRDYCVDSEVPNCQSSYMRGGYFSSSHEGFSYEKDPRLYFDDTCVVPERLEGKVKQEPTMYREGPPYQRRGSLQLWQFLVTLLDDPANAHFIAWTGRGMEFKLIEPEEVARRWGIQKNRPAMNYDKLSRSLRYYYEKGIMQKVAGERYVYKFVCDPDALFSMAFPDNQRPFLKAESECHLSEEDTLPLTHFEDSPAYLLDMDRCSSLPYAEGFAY
# Sequence of SPIB (Q01892 whole entry): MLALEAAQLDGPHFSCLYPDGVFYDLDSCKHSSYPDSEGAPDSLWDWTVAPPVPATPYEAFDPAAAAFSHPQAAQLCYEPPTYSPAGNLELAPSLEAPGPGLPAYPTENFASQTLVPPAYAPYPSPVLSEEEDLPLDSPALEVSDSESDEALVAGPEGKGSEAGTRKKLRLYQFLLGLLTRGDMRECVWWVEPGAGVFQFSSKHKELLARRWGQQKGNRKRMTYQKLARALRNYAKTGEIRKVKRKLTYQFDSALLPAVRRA
# Sequence of ELF4 (Q99607 whole entry): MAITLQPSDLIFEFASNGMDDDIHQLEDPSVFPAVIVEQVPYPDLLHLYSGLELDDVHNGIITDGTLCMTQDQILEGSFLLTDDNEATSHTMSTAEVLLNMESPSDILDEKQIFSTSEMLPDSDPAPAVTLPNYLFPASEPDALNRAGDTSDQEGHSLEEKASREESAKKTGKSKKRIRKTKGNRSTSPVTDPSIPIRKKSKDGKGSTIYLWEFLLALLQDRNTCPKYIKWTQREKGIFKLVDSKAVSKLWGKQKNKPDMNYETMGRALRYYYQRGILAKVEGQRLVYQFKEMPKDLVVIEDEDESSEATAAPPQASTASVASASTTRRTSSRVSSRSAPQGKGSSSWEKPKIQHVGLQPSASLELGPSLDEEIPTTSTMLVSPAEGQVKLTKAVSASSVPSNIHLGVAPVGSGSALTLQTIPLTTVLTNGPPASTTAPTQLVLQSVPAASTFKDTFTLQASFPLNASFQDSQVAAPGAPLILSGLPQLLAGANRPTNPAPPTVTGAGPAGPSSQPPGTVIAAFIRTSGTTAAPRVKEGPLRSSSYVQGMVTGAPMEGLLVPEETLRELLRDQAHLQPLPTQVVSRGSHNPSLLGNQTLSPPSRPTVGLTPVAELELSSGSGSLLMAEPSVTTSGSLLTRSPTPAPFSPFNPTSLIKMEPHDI
# Sequence of ETV1 (P50549 whole entry): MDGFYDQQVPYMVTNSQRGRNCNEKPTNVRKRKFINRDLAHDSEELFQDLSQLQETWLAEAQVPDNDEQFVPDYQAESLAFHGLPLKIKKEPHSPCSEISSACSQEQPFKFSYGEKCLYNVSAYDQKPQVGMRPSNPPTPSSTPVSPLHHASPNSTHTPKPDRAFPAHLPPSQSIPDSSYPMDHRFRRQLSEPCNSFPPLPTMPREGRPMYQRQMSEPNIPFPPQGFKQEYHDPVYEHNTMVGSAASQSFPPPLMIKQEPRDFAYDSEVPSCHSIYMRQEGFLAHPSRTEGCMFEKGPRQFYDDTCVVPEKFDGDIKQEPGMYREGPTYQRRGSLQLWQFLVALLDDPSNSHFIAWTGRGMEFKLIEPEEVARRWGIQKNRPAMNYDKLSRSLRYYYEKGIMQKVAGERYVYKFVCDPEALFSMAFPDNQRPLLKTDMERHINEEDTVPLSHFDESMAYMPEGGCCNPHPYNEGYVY
# Sequence of ELF1 (P32519 whole entry): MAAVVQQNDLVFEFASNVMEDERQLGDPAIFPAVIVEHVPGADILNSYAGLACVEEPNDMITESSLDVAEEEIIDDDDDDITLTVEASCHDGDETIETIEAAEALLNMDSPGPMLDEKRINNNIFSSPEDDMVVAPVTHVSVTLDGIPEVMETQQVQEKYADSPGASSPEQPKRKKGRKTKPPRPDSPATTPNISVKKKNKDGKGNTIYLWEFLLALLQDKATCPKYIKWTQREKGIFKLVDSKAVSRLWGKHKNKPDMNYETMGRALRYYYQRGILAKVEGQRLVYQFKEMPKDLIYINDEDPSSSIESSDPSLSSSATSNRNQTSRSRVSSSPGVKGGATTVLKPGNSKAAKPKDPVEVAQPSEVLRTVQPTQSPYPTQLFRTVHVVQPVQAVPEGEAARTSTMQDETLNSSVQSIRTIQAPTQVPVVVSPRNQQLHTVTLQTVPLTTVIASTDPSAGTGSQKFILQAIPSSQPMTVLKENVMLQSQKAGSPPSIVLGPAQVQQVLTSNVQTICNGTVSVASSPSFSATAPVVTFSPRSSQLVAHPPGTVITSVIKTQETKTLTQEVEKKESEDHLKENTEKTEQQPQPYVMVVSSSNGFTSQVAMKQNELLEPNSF
# Sequence of ETV6 (P41212 whole entry): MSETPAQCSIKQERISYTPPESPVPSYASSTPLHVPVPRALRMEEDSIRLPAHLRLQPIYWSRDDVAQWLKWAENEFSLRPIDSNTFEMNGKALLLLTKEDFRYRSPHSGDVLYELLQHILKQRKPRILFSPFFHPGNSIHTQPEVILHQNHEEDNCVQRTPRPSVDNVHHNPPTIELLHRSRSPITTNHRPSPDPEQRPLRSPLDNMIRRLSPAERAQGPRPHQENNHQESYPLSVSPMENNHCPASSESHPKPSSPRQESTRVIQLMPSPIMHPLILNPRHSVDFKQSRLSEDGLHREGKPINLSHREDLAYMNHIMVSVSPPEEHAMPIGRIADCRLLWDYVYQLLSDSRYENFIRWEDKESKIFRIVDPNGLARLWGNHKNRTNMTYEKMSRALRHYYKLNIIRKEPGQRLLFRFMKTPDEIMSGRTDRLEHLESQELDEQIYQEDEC
sequence,measurement,setting,value
CCCGTC,binding signal,[1],"1.1 fold enrichment (6-mer frequency, TF over GST control)"
same,binding signal,[2],"1.01 fold enrichment (6-mer frequency, TF over GST control)"
same,binding signal,[3],"1.1 fold enrichment (6-mer frequency, TF over GST control)"
same,binding signal,[4],"1.13 fold enrichment (6-mer frequency, TF over GST control)"
same,binding signal,[5],"1.09 fold enrichment (6-mer frequency, TF over GST control)"
same,binding signal,[6],"1.11 fold enrichment (6-mer frequency, TF over GST control)"
same,binding signal,[7],"1.05 fold enrichment (6-mer frequency, TF over GST control)"
same,binding signal,[8],"1.09 fold enrichment (6-mer frequency, TF over GST control)"
same,binding signal,[9],"1.08 fold enrichment (6-mer frequency, TF over GST control)"
same,binding signal,[10],"1.07 fold enrichment (6-mer frequency, TF over GST control)"
same,binding signal,[11],"1.03 fold enrichment (6-mer frequency, TF over GST control)"
same,binding signal,[12],"1.1 fold enrichment (6-mer frequency, TF over GST control)"
same,binding signal,[13],"1.14 fold enrichment (6-mer frequency, TF over GST control)"
same,binding signal,[14],"1 fold enrichment (6-mer frequency, TF over GST control)"
same,binding signal,[15],"1.04 fold enrichment (6-mer frequency, TF over GST control)"
same,binding signal,[16],"1.12 fold enrichment (6-mer frequency, TF over GST control)"
same,binding signal,[17],"1.16 fold enrichment (6-mer frequency, TF over GST control)"
same,binding signal,[18],"1.03 fold enrichment (6-mer frequency, TF over GST control)"
same,binding signal,[19],"1.07 fold enrichment (6-mer frequency, TF over GST control)"
